Shown are actives, neighbours in structure and some others; about 12% of the full set was active somewhere.
BAZ2B block: BAZ2B (human) inhibition; AlphaScreen BAZ2B-H3K14Ac peptide displacement; Potency, µM (doses to about 114 µM), for inactives: at the highest dose activity change, negative = inhibition, actives largely listed as inhibitors; 360,000 compounds, 4.4% hits; AID 504333; also: % is scaled to controls: 0 for no effect and ±100 for the full control effect; nearly all actives have a fitted effect of over 60% in size
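Compounds, titrated to a top concentration of 110 uM, were incubated 30 min at room temperature with preformed BAZ2B/acetyl-K14 H3 peptide complex (50 nM each). Proximity signal was measured by AlphaScreen after 20 min with beads.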
JMJD2A Tudor inh: blocks the human JMJD2A Tudor domain; 390,000 compounds, 4.4% hits; Potency, µM (doses to about 114 µM), inactives show top-dose activity change, negative = inhibition, hits mostly inhibitors; AlphaScreen JMJD2A-Tudor / H3K4me3 peptide binding; also: % is scaled to controls: 0 for no effect and ±100 for the full control effect; nearly all actives have a fitted effect of over 50% in size
L3MBTL1 block: L3MBTL1 (human) inhibition. Q9Y468. AlphaScreen L3MBTL1–H3K9me1 peptide binding. Potency, µM (top dose mostly 57.1 µM), inactives show top-dose activity, negative = inhibition, most hits filed as inhibitors. 230,000 compounds, 0.66% hits. AID 485360; also: % is scaled to controls: 0 for no effect and ±100 for the full control effect; nearly all actives have a fitted effect of over 60% in size
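AlphaScreen assay: L3MBTL1 (50 nM final) was preincubated 30 min at room temperature with biotinylated H3(1-15)K9me1 peptide (75 nM final), then 30 min with library compounds; streptavidin donor and nickel chelate acceptor beads (10 ug/mL final) added, 30 min dark.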
HP1b binding inh: HP1-beta chromodomain-methylated histone interaction inhibition; P83916; AlphaScreen HP1-beta / biotin-H3K9me3 peptide binding; Potency, µM (titrated, usually from 114 µM), for the others: at the highest dose activity change, negative = inhibition, most hits filed as inhibitors; 390,000 compounds, 0.56% hits; AID 540317; also: nearly all actives have a fitted effect of over 70% in size
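HP1-beta protein (50 nM final) preincubated 30 min at room temperature with biotinylated H3(1-18)K9me3 peptide (50 nM) in PBS pH 7.4, 0.01% Tween-20, then compound added for 30 min. AlphaScreen streptavidin donor/nickel chelate acceptor beads (10 ug/mL final), 30 min dark, luminescence read.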
Sfp PPTase inh: inhibitors of Bacillus subtilis Sfp phosphopantetheinyl transferase; Q9F4F7; Potency, µM, for inactives: largest response in the series, negative = inhibition, most hits filed as inhibitors; Biochemical Sfp PPTase activity, qHTS; AID 1490; 310,000 compounds, 3.5% hits;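 also: the enzyme is Sfp with the accession as filed and its product quenches rhodamine fluorescence; 0% = enzyme reaction without inhibitor and -100% = no enzyme wells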
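After 15 min at room temperature with compound, 15 nM Sfp received 5 uM rhodamine-CoA plus 12.5 uM BHQ-2-ybbR (50 mM Hepes pH 7.6, 10 mM MgCl2). Rate came from the fluorescence difference over 30 min, ex 525/em 598 nm.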
G9a inh: G9a (human) methyltransferase inhibition. G9a H3K9 monomethylation, AlphaScreen, 2 h. Potency, µM (titrated, usually from 102 µM), for the others: top-dose activity, negative = inhibition, hits mostly inhibitors. 350,000 compounds, 8.8% hits; also: % is scaled to controls: 0 for no effect and ±100 for the full control effect; nearly all actives have a fitted effect of over 75% in size
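Step 1: enzyme (final 20 nM) with compound, 15 min RT. Step 2: substrate peptide 500 nM and SAM 20 uM, 2 h RT. Step 3: anti-H3K9me1 antibody and AlphaScreen beads, 10 min, then plate read.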
* = called active by the depositor; ? = inconclusive; . = no result given; [ ] = another dose, or the depositor's remark. Calls follow the shape of the dose curve; as a rule, active = well fitted curve in the direction sought with a large enough effect; inconclusive = small, poorly fitted or top-dose-only effect, or another doubt; inactive = no such curve, though single readings can be large; an effect the other way counts as inactive or inconclusive. Potency is read from the fitted curve at half-maximal effect.

SMILES | BAZ2B block | JMJD2A Tudor inh | L3MBTL1 block | HP1b binding inh | Sfp PPTase inh | G9a inh
O=C(c1ccc2c(c1)N(Cc1ccc(F)cc1)C(=O)c1ccccc1S2(=O)=O)N1CCCC1 | -8% | -24% | . | 15% | . | 4%[59 µM]
Clc1ccc(C2Nc3cccc4cccc(c34)N2)c(Cl)c1 | . | 35µM* | . | ? | . | .
COc1cc(/C=C2\SC(c3ccc(C)cc3)=NC2=O)cc(OC)c1OC | -8% | 56µM* | -3% | ? | ? | 1µM*
NS(=O)(=O)c1ccc(N/N=C/c2ccc(C(=O)O)cc2)c([N+](=O)[O-])c1 | ? | -15% | 0% | 31% | ? | .
CC(C)(C)c1ccc(Cn2nc(CC(=O)O)c3ccccc3c2=O)cc1 | -14% | -7% | 7% | 30% | 1% | 4%[59 µM]
CCN1C(=O)CSC1=Nc1cccc(C(=O)O)c1 | 7% | -7% | -2%[2.29 µM] | 57% | 15% | -8%[0.501 µM]
O=C(CCn1c(=O)oc2ccccc21)n1c(=O)oc2ccccc21 | -35% | -11% | 6% | 34% | -3% | 79µM*
O=C(Nc1ccc(O)c2c(=O)cc(-c3ccccc3Cl)oc12)c1ccc(F)cc1 | -2% | -1% | . | 29% | 18% | ?
CC1CCCCN1C(=O)CNCc1ccc(F)cc1 (stereo not given) | 79µM* | 3.2µM* | . | ? | 0% | ?
COc1ccc(NC(=O)CCN2CCCCCC2)c(OC)c1 | -3% | -17% | -4% | 10% | 16% | ?
O=C(CCSCc1ccccc1Cl)NCc1ccc(F)cc1Cl | 77% | 2% | . | 97% | . | 46%[59 µM]
CC(C)CO/N=C1/C[C@@H](O)[C@@H](O)[C@@H]2[C@@H]3C(=O)N(C4CCCCC4)C(=O)[C@H]3CC[C@@H]12 | . | . | . | . | 19% | .
CCCOc1ccccc1C1C(C(=O)Nc2ccccc2)=C(C)Nc2nnnn21 (stereo not given) | -8% | -15% | . | 40% | . | -8%[59 µM]
Cc1cccc(N2CCN(Cc3ccc(Br)o3)CC2)c1C | ? | 28µM* | 12% | -26% | -14% | 25µM*
CCOC(=O)c1sc(N(Cc2ccccc2)C(=O)CCl)nc1C | -30% | 12% | . | 85% | -31% | 40µM*
CC1(C)C(=O)N(c2ccccc2Cl)C(=O)c2ccccc21 | 7% | 2% | . | 38% | 2% | 79µM*
Cc1cc(C)c(NC(=O)c2sc3nc4c(cc3c2N)C(=O)CC(C)(C)C4)c(C)c1 | ? | -34% | -1% | 16% | -14% | 45µM*
O=C(O)C(c1ccccc1)N1C(=O)/C(=C\c2ccc(-c3ccccc3Cl)o2)SC1=S (stereo not given) | 18µM* | 20µM* | . | ? | 50µM* | 40µM*
O=C(O)C(S)C(S)C(=O)O (stereo not given) | . | 50µM* | . | ? | . | .
CCOc1ccc(C(=O)Nc2ccc(-c3nnc4n3CCCCC4)cc2)cc1OCC | -1% | -17% | . | 13% | . | 1%[59 µM]
COc1ccc2c(c1)c(=O)c(C(=O)c1ccc(C)cc1)cn2Cc1ccccc1F | -28% | -28% | . | 16% | . | -5%[59 µM]
COc1ccc(Cl)cc1-c1ccc(C(=O)O)s1 | . | . | . | . | -12% | 6%
O=C(c1noc2c1CCCC2)N1CCc2c([nH]c3ccccc23)C1c1ccccn1 (stereo not given) | ? | ? | -12% | ? | 12% | 50µM*
O=C(Cc1cccc2ccccc12)N/N=C/c1ccc(F)cc1 | 10% | -13% | 8% | 33% | ? | .
CC(=O)Nc1ccc2nc(-c3ccncc3)[nH]c2c1 | ? | -25% | . | 23% | -1% | 5%
SMILES | BAZ2B block | JMJD2A Tudor inh | L3MBTL1 block | HP1b binding inh | Sfp PPTase inh | G9a inh
COc1cccc(C2c3[nH]c4ccccc4c3CCN2Cc2cnn(C)c2)c1 (stereo not given) | ? | ? | . | -12% | -3% | .
CC1CCc2sc(C(=O)NCC(C)(C)N3CCOCC3)cc2C1 (stereo not given) | 3% | -14% | -7% | 28% | . | 1%
O=C(CNC(=O)c1ccc(Br)o1)Nc1ccc(F)c(S(=O)(=O)N2CCOCC2)c1 | -2% | -24% | 3% | 9% | . | 45µM*
Oc1c(C(Nc2nc3ccccc3s2)c2ccco2)ccc2cccnc12 (stereo not given) | 50µM* | ? | -27% | -4% | 7% | 25µM*
Cc1ccccc1OCCCCCn1ccnc1 | -31% | ? | -2% | -1% | 13% | -17%
CC(C)(C)c1ccc(-c2nc3[nH]c(=O)cc(NC(=O)c4ccco4)n3n2)cc1 | -14% | -16% | . | 26% | 40µM* | 17%
O=C(NCCc1ccc(Cl)cc1)C1CCN(S(=O)(=O)c2ccc(-n3cnnn3)cc2)CC1 | -3% | 79µM* | 4% | -11% | 24% | -5%
COc1ccc(C(=O)N=S2CCN(C(=O)c3ccc(Cl)cc3)CC2)cc1 | -23% | -3% | 3% | 75% | -2% | 25µM*
Cc1cc(NC(CC(C)C)C(=O)O)nc(Cc2ccccc2)n1 (stereo not given) | 14% | 4% | 17% | 20% | 17% | -33%[59 µM]
Cc1ccc(-c2nc(CS(=O)(=O)CC(=O)N3CCN(c4ccccc4)CC3)c(C)o2)cc1 | 56µM* | ? | . | 3% | . | -38%[59 µM]
COc1ccc(CN2CC(=O)N(c3ccc(C)c(C)c3)C2=S)cc1OC | -11% | 56µM* | . | ? | 2% | -40%

Screening results from PubChem.
